Many of the other results were omitted from the sample, so hits are more common in it than they were.
PKM2 act: activators of human pyruvate kinase M2 | purified PKM2, Kinase-Glo ATP luminescence, activation; response scale: 0% is enzyme alone, no compound | Potency, µM (titrated, usually from 57.5 µM), without a hit: at the top dose activation, actives largely listed as activators | actives 0.34% (n = 260,000); note: nearly all actives have a fitted effect of over 55% in size
Target sequence (P14618 whole entry, looked up): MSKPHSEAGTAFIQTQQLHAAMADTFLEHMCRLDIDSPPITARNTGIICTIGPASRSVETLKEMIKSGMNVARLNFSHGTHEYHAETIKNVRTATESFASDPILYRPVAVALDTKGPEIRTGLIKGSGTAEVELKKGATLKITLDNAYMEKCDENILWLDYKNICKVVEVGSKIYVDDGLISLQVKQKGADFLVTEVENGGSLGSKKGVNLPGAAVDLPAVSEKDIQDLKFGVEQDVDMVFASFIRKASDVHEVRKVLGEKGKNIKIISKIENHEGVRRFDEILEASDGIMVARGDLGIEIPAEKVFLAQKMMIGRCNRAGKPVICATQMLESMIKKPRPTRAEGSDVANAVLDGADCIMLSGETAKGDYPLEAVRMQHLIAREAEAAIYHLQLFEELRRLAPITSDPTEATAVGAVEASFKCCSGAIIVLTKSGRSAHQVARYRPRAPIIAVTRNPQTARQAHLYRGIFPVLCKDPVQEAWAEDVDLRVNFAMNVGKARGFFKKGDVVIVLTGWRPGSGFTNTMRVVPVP
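ATP formation by purified human PK-M2, quantified via coupled luciferase luminescence after 1 h at room temperature with 0.1 mM ADP and 0.5 mM PEP final.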
APEX1 inh: blocks human APE1 abasic DNA cleavage. recombinant APE1, TAMRA/BHQ-2 abasic DNA cleavage fluorescence. Potency, µM (highest dose often 65.8 µM), inactives show top-dose activity change, negative = inhibition, hits mostly inhibitors. P27695. AID 2517. actives 0.35% (n = 350,000);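 note: plate controls were vehicle for no effect and reference inhibitor for full effect; nearly all actives have a fitted effect of over 55% in size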
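Quantitative HTS: incision of a TAMRA/BHQ-2 double-stranded substrate bearing a tetrahydrofuran abasic site by 0.75 nM APE1 raises fluorescence. Substrate 50 nM final, added after 15 min compound preincubation at room temperature; progress as third-minus-first kinetic read difference.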
KDM4E inh: inhibitors of human JMJD2E histone demethylase | actives 1.6% (n = 230,000) | JMJD2E catalytic domain, FDH-coupled NADH fluorescence (FDH is formaldehyde dehydrogenase) | AID 2147 | B2RXH2 | Potency, µM (top dose mostly 57.1 µM), for the others: at the highest dose activity change, negative = inhibition, actives largely listed as inhibitors; active = well fitted inhibition curve with a large enough effect, not every such curve was filed as active; inconclusive = small, poorly fitted or top-dose-only effect, or another doubt; inactive = no such curve, though single readings can be large or run the other way;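 note: 0% = wells with enzyme and -100% = buffer wells without enzyme; nearly all actives have a fitted effect of over 50% in size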
BLM helicase inh: Bloom syndrome helicase (human) inhibition; actives 0.2% (n = 350,000); Potency, µM (titrated, usually from 56.1 µM), without a hit: at the highest dose activity change, negative = inhibition, usual class: inhibitors; recombinant BLM DNA unwinding, fluorescence dequenching; P54132;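 note: plate controls were vehicle for no effect and no enzyme for full effect; nearly all actives have a fitted effect of over 35% in size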
RECQ1 inh: blocks DNA unwinding by human RECQ1; actives 0.54% (n = 240,000); RECQ1 DNA unwinding, red fluorescence kinetic read; P46063; Potency, µM (titrated, usually from 57.3 µM), inactives show at the highest dose activity, negative = inhibition, usual class: inhibitors;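 note: plate controls were vehicle for no effect and no enzyme for full effect; nearly all actives have a fitted effect of over 30% in size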
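50 nM RECQ1T1 preincubated 15 min with compound in Tris pH 8.0 buffer with MgCl2, DTT, Tween-20 and 2.5 ug/ml poly(dI-dC); started with 200 nM TAMRA/BHQ-2 forked duplex and 2 mM ATP. Unwinding read as fluorescence (525/598 nm), two reads 2 h apart.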
* marks the source's active call; other numbers are inactive results; ! = repeats disagree; [ ] = another dose, or the depositor's remark. Unless noted, calls come from the whole dose curve; as a rule, active = well fitted curve in the direction sought with a large enough effect; inconclusive = small, poorly fitted or top-dose-only effect, or another doubt; inactive = no such curve, though single readings can be large; an effect the other way counts as inactive or inconclusive. Unless noted, % is set by controls: 0 for no effect and ±100 for the full control effect; potency is the fitted concentration of half-maximal effect.

COc1ccc(OCC(=O)OCC(=O)NC2CCCCC2C)cc1 (stereo not drawn) was read as APEX1 inh 0%.
For c1cc2c3c(cccc3c1)NC1(CCCCCC1)N2 the results were PKM2 act -26%, APEX1 inh 0%, KDM4E inh 3.5µM*, BLM helicase inh -11% and RECQ1 inh 20%.
Screening CC1CC=CC2C1C(=O)N(Cc1ccccc1)C2c1ccc(-c2ccoc2)cc1F (stereo not drawn) returned APEX1 inh -4%, BLM helicase inh -10% and RECQ1 inh inactive.
For CC(=O)Nc1cc(NC(C)=O)cc(C(=O)N2CCCC3CCCCC32)c1 (stereo not drawn) the results were PKM2 act 10%, APEX1 inh 17µM* and BLM helicase inh -22%.
Screening O=C(Nc1ccc2c(c1)OCCO2)c1cnn2c1NC(=C1CC1)C=C2C(F)F returned APEX1 inh 22%.
Screening CCS(=O)(=O)N1Cc2ccccc2CC1C(=O)Nc1nc2c(C)cccc2s1 (stereo not drawn) returned PKM2 act -1%, APEX1 inh 8%, KDM4E inh 25µM*, BLM helicase inh -10% and RECQ1 inh inactive.
Screening Cc1oc(=O)c(NC(=O)c2cccc(Cl)c2)cc1C(=O)c1ccccc1 returned PKM2 act 7.1µM*, APEX1 inh -10%, KDM4E inh -15%, BLM helicase inh -12% and RECQ1 inh -22%.
Screening COC(=O)Cc1[nH]n(-c2nc3ccccc3s2)c(=O)c1C(C)=Nc1ccc(C)cc1 returned PKM2 act -18%, APEX1 inh 2%, KDM4E inh inconclusive, BLM helicase inh -3% and RECQ1 inh -6%.
`Nc1nnnn1CC(=O)N/N=C/c1cc([N+](=O)[O-])ccc1O` gave PKM2 act -2%, APEX1 inh -1%, KDM4E inh 7.9µM*, BLM helicase inh 0% and RECQ1 inh -1%.
For O=C(CSc1nnc(Nc2ccccc2F)s1)NC(=O)CN1CCCC1=O the results were APEX1 inh 11µM*.
For Fc1ccc(Nc2nc3nonc3nc2Nc2cccc(C(F)(F)F)c2)cc1 the results were BLM helicase inh -9%.
`OCc1cccc(-c2noc(-c3ccccc3F)n2)c1` gave APEX1 inh 57%.
Screening Cc1ccc2nc(N3CCN(c4ccc(F)cc4)CC3)c3nnnn3c2c1 returned BLM helicase inh -4%.
Screening O=c1c(-c2ccc(Cl)cc2)[n+]([O-])c2ccccc2n1O returned PKM2 act 1%, APEX1 inh 24%, KDM4E inh -12%, BLM helicase inh -11% and RECQ1 inh -7%.
`Nc1c(/C=C2/C=CC(=O)C(O)=C2)c(=O)nc2sc(CC(=O)N3CCCCC3)nn12` gave PKM2 act 8%, APEX1 inh 1.9µM* and BLM helicase inh 28µM*.
`COc1ccc(-c2nnc(SCC(=O)Nc3ccc(C(C)=O)cc3)nc2-c2ccc(OC)cc2)cc1` gave BLM helicase inh -1%.
Cc1cc(NC(=O)CSc2ccc(-c3ccc(F)cc3)nn2)no1 was read as PKM2 act 7.1µM*, APEX1 inh 5%, KDM4E inh 7%, BLM helicase inh -3% and RECQ1 inh 1%.
For CN1C(=O)/C(=C/c2ccc(C(=O)Nc3ccc(O)cc3C(=O)O)cc2)SC1=S the results were APEX1 inh 24µM* and BLM helicase inh -12%.

High-throughput results from PubChem BioAssay.
